APE1 inh: blocks human APE1 abasic DNA cleavage; P27695; recombinant APE1, TAMRA/BHQ-2 abasic DNA cleavage fluorescence; Potency, µM (titrated, usually from 65.8 µM), most hits filed as inhibitors; 0.35% of 350,000 active; AID 2517; also: nearly all actives have a fitted effect of over 55% in size
Target sequence (P27695 whole entry, looked up): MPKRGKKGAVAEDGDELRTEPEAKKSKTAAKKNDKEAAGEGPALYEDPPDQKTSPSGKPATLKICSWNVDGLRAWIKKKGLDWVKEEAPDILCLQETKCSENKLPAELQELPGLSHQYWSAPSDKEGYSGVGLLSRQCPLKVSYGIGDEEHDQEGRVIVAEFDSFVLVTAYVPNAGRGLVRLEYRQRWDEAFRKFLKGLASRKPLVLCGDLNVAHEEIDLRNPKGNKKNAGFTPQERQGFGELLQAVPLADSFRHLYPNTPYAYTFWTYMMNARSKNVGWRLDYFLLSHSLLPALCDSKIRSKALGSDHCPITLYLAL
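Kinetic fluorescence read (525 ex/598 em nm, three reads 60 s apart) of AP-site incision; signal = third minus first read. Enzyme 0.75 nM, dual-labelled THF duplex 50 nM, compound preincubation 15 min RT.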
RECQ1 helicase: RECQ1 (human) helicase inhibition. Potency, µM (highest dose often 57.3 µM), actives largely listed as inhibitors. RECQ1 DNA unwinding, red fluorescence kinetic read. AID 2549. 0.54% of 240,000 active. P46063; also: nearly all actives have a fitted effect of over 30% in size
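RECQ1T1 50 nM; forked duplex (20 bp + 30-nt ss tails) 200 nM, ATP 2 mM final; pH 8.0, 2 mM MgCl2, 2.5 ug/ml poly(dI-dC); 15 min compound preincubation; discontinuous kinetic read over 2 h at RT.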
Tb PGK inh: inhibitors of T. brucei phosphoglycerate kinase. P07378. PGK/GAPDH coupled, Kinase-Glo luminescence, 60 min. Potency, µM (doses to about 57.5 µM), hits mostly inhibitors. 0.043% of 380,000 active; also: nearly all actives have a fitted effect of over 60% in size
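Recombinant glycosomal PGK reaction used 1,3-bisphosphoglycerate generated in-well by GAPDH (100nM final) in 100mM TEA pH 7.6, 5mM MgCl2, 0.01% Tween-20. After 60 minutes at room temperature, ATP was read by Kinase-Glo Plus luminescence end-point.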
FEN1 inh-1: human FEN1 inhibition; Potency, µM (top dose mostly 114 µM), actives largely listed as inhibitors; P39748; 0.35% of 390,000 active; Recombinant FEN1 flap cleavage, fluorescence, 15 min; also: nearly all actives have a fitted effect of over 65% in size
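FEN1 at 10 nM preincubated with compounds 15 min at room temperature, then flap DNA substrate added at 50 nM final. Signal read at 0 and 15 min; concentration-response fitted with four-parameter Hill equation.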
BLM inh: blocks DNA unwinding by human BLM helicase. P54132. Potency, µM (series often up to 56.1 µM), actives largely listed as inhibitors. recombinant BLM DNA unwinding, fluorescence dequenching. 0.2% of 350,000 active. AID 2528; also: nearly all actives have a fitted effect of over 35% in size
FEN1 inh-2: FEN1 inhibition, cherry-pick retest | shares compounds with FEN1 inh-1 | FEN1 flap cleavage, TAMRA/BHQ2 fluorogenic DNA substrate | Potency, µM, actives largely listed as inhibitors | 79% of 880 active; also: nearly all actives have a fitted effect of over 60% in size
Of the large screens only hits and unclear results are named; the others gave an inactive call (follow-up assays come after a bar, where shown). In the library only some 0.74% were active in any assay of this set; here they are far more common. Calls follow the shape of the dose curve; as a rule, active = well fitted curve in the direction sought with a large enough effect; inconclusive = small, poorly fitted or top-dose-only effect, or another doubt; inactive = no such curve, though single readings can be large; an effect the other way counts as inactive or inconclusive.

Cc1ccc(NC(=O)CSc2nnc(-c3ccccn3)n2N)c(Br)c1	none
CCN(CC)CCN1C(=O)c2cccc3cc(N)cc(c23)C1=O	APE1 inh inconclusive, FEN1 inh-1 50µM | FEN1 inh-2 inconclusive
CC(=O)Nc1sc2c(c1-c1nc3ccccc3s1)CCN(C(C)C)CC2	none (no result: APE1 inh, RECQ1 helicase, Tb PGK inh, FEN1 inh-1, BLM inh) | FEN1 inh-2 24
COc1ccc2sc(/C=C/c3ccccc3O)[n+](C)c2c1	RECQ1 helicase inconclusive, FEN1 inh-1 40µM | FEN1 inh-2 85
COC(=O)C1=COC(OC2OC(CO)C(O)C(O)C2O)C2C1C=CC2(O)CO (stereo not given)	APE1 inh 7.9µM, Tb PGK inh inconclusive | FEN1 inh-2 inconclusive
O=C(O)C(Cc1ccccc1)N1C(=O)/C(=C/C=C/c2ccco2)SC1=S (stereo not given)	APE1 inh 1.6µM, RECQ1 helicase 2.8µM, Tb PGK inh 13µM, FEN1 inh-1 11µM, BLM inh 22µM | FEN1 inh-2 27
O=C(CSc1nncc2ccccc12)Nc1cccc(C(=O)O)c1	none
O=C(Nc1ccc(Cl)cc1Cl)c1cc(S(=O)(=O)N2CCN(c3ccccc3F)CC2)ccc1F	none (no result: APE1 inh, RECQ1 helicase)
O=C1C=C(O)c2c(O)cc(O)c(O)c2C1=O	Tb PGK inh inconclusive, FEN1 inh-1 3.5µM (no result: APE1 inh, RECQ1 helicase, BLM inh) | FEN1 inh-2 21
CCOC(=O)c1cc2c(=Cc3ccc(N(C)C)cc3)c3ccccc3n2[n+]1C	FEN1 inh-1 22µM (no result: APE1 inh, RECQ1 helicase, BLM inh) | FEN1 inh-2 34
O=C(O)CC(C(=O)O)N1C(=O)/C(=C/C=C/c2ccco2)SC1=S (stereo not given)	APE1 inh 1µM, RECQ1 helicase 4µM, Tb PGK inh 4.5µM, FEN1 inh-1 inconclusive | FEN1 inh-2 11
Cc1nc2nc(C)c(CCC(=O)NCCCN3CCN(c4cccc(Cl)c4)CC3)c(C)n2n1	none
Cc1cc(C)cc(NC(=O)Cn2nnc(C(=O)NCc3ccc4c(c3)OCO4)c2N)c1	none (no result: RECQ1 helicase)
CCN(CCO)Cc1csc2cc(C)ccc12	none
O=C(CC(Sc1ccc(Br)cc1)C(=O)O)c1ccc(Br)cc1 (stereo not given)	none (no result: RECQ1 helicase, Tb PGK inh, FEN1 inh-1)
FC(F)(F)c1cc(CN2CCC3(CCNCC3)CC2)cc(C(F)(F)F)c1	none (no result: Tb PGK inh, FEN1 inh-1)
CCOC(=O)SC1=N/C(=C\c2ccc(N(C)C)cc2)C(=O)S1	none
COc1ccc(N)c2c1C(=O)c1ccccc1C2=O	APE1 inh inconclusive, FEN1 inh-1 inconclusive | FEN1 inh-2 76
CC(=O)Nc1ccc(NC(=O)c2cc(-c3ccc(C)c(C)c3O)n[nH]2)cc1	none (no result: RECQ1 helicase)
O=C(Nc1ccc2nc(-c3ccc4nc[nH]c4c3)[nH]c2c1)c1cccs1	APE1 inh inconclusive, FEN1 inh-1 45µM, BLM inh inconclusive | FEN1 inh-2 inconclusive
CC(=O)C12C3C4C(C5C1C3C5(Br)C41OCCO1)C21OCCO1 (stereo not given)	none
CCC(=O)N1CCN(c2ccnc3cc(Cl)ccc23)CC1	none
O=C(COc1cccc2ccccc12)N/N=C/c1ccccc1OCc1ccc(C(=O)O)cc1	FEN1 inh-1 inconclusive, BLM inh inconclusive | FEN1 inh-2 85
CC(C)OC(=O)CSc1nnc2c3ccccc3n(C)c2n1	none
O=C(O)c1cc(NC(=O)c2ccc([N+](=O)[O-])cc2)cc(NC(=O)c2ccc([N+](=O)[O-])cc2)c1	FEN1 inh-1 inconclusive (no result: RECQ1 helicase) | FEN1 inh-2 inconclusive
NC(=O)C1C(=O)c2ccccc2C1(C[N+](=O)[O-])c1ccccc1 (stereo not given)	FEN1 inh-1 45µM (no result: APE1 inh, RECQ1 helicase, BLM inh) | FEN1 inh-2 43
CC(=O)Nc1sc2c(c1-c1cc3ccccc3o1)CCNC2	none (no result: APE1 inh, RECQ1 helicase, Tb PGK inh, FEN1 inh-1, BLM inh) | FEN1 inh-2 34
CC1Cc2ccccc2N1C(=O)COC(=O)c1cccc(Br)c1 (stereo not given)	none (no result: RECQ1 helicase, BLM inh)
Cc1cc2[nH]c3c(c[n+](C)c4ccccc34)c2cc1C	FEN1 inh-1 inconclusive, BLM inh inconclusive | FEN1 inh-2 3.8
CCOCCCN1CN(Cc2ccccc2)CNC1=S	none
Cc1[nH]c2ccccc2c1C(=O)C(C)OC(=O)c1ccc([N+](=O)[O-])o1 (stereo not given)	FEN1 inh-1 inconclusive | FEN1 inh-2 19
O=[N+]([O-])c1ccc(-c2cnc3ccccc3n2)cc1	none (no result: RECQ1 helicase)
COc1cccc2c1C(=O)c1ccc3ccccc3c1C2=O	none
CC(=O)Nc1sc2c(c1-c1nc3ccccc3s1)CCCNC2	none (no result: APE1 inh, RECQ1 helicase, Tb PGK inh, FEN1 inh-1, BLM inh) | FEN1 inh-2 34
N#C/C(=C\c1ccccc1C(=O)O)c1nc2ccccc2[nH]1	none (no result: RECQ1 helicase)

Compound activity (PubChem)
